Rows were chosen to be rich in hits. Some 21% of all compounds tested hit in one or more screens of this group.
Pf growth 96h – P. falciparum growth inhibition at 96 hour, primary screen for plastid delayed-death inhibitors; AID 504834; 6.9% of 320,000 active; Potency, µM (top dose mostly 28.7 µM), most hits filed as inhibitors; P. falciparum luciferase reporter growth, 96 h
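Erythrocytes infected with luciferase-expressing P. falciparum were dispensed at 2% hematocrit and 0.05% parasitemia (final), then incubated with compounds 96 hours at 37 C in 5% CO2. Luminescence after detection reagent addition reported growth.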
Pf growth 48h – P. falciparum growth inhibition at 48 hours (one generation); P. falciparum luciferase growth in erythrocytes, 48 h; Potency, µM (highest dose often 28.7 µM), usual class: inhibitors; 5.9% of 310,000 active
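Erythrocytes infected with P. falciparum carrying an integrated firefly luciferase reporter (2% hematocrit, 0.1% parasitemia final) were exposed to compounds in RPMI 1640 with 0.5% Albumax at 37 C, 5% CO2. Growth inhibition was scored as reduced luminescence.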
Cycloheximide cs – counter-screen hit for Shiga toxin inhibitors, cycloheximide; max response, %; 12% of 300,000 active; AID 2314; cell reporter, cycloheximide protein synthesis inhibition counterscreen; in the data active = max response mostly above about 13%, no sharp cut-off; inactive = mostly below about 14%; note: read at 38.3 µM for the half of the compounds with a filed dose
Shiga toxin inh – blocks Shiga toxin action in Vero cells; inhibition, % at 38.7 µM; 9.2% of 290,000 active; Vero cells, Shiga toxin protein synthesis inhibition reporter; in the data active = inhibition mostly above about 28%, no sharp cut-off; inactive = mostly below about 43%
NS1 function inh – inhibitors of influenza NS1 protein function; Potency, µM (titrated, usually from 46.1 µM); 0.4% of 270,000 active; calls by dose curve; note: actives are rising curves; nearly all actives have a fitted effect of over 50% in size
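OD600 was taken as the measure of yeast growth restored by compound in an NS1-expressing S. cerevisiae strain. Cells had been washed out of glucose medium and diluted 1:100 into galactose -URA medium, pH 6.0.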
Numbers stand for hits; i = inactive; ? = inconclusive; nt = no result shown; ! = not active in a repeat. Unless noted, calls come from the whole dose curve; as a rule, active = well fitted inhibition curve with a large enough effect; inconclusive = small, poorly fitted or top-dose-only effect, or another doubt; inactive = no such curve, though single readings can be large or run the other way.

SMILES	Pf growth 96h	Pf growth 48h	Cycloheximide cs	Shiga toxin inh	NS1 function inh
O=C(Nc1cccc2ccccc12)/C(Cl)=C/c1ccccc1	i	i	41.8	81.5	i
Cc1ccc2nc(-c3ccc(NC(=O)CSc4nc(N)cc(=O)[nH]4)cc3)sc2c1	i	i	30.3	94.0	?
O=c1c2cn(Cc3ccc(F)cc3)c3ccc(F)cc3c-2nn1Cc1ccc(F)cc1	i	i	i	i	i
CCN(CC)CCOc1ccc(/C(=C(/Cl)c2ccccc2)c2ccccc2)cc1	9.28µM	9.28µM!	i	i	i
CCCCOC(=O)c1[nH]c2c(c1C)C(=O)CC(c1cc(OC)c(OC)c(OC)c1)C2 (configuration not stated)	i	2.94µM	i	i	i
CCCCCCOC(=O)/C=C/c1c(C)[nH]c(=O)[nH]c1=O	i	9.3µM	i	i	i
O=C(Oc1ccc(C(=S)N2CCOCC2)cc1)c1cccc(Cl)c1	i	i	i	i	i
CCOc1nc(NCCO)nc(Nc2ccc([N+](=O)[O-])cc2)n1	i	i	i	i	i
COc1cccc(/C=N/NC(=O)CNC(=O)c2ccc3c(c2)OCCO3)c1O	i	i	i	i	i
CN(C)c1cccc(C(=O)OCC(=O)NC2CCCC2)c1	i	i	i	i	i
Cc1ccccc1OCCC(=O)Nc1ccc(S(=O)(=O)N(C)C2CCN(C)CC2)cc1	3.7µM	2.94µM	nt	nt	nt
O=S(=O)(Nc1cccnc1)c1cccc2cccnc12	nt	nt	nt	nt	i
COCCCn1[nH]c2c3c(ccc2c1=O)C(=O)c1ccccc1C3=O	nt	12µM	i	i	i
Cc1cc(C)c2nc(N3CCC(C(=O)NCc4cccnc4)CC3)sc2c1	i	i	21.5	86.4	nt
Cc1ccc2nc(-c3ccc(NC(=O)CSc4nccc(=O)[nH]4)cc3)sc2c1	i	i	36.8	117.4	i
COc1ccc(C(=O)NCCN2C(=O)S/C(=C\c3cccnc3)C2=O)cc1[N+](=O)[O-]	?	?	24.6	43.0	i
COc1ccc(C(=O)NC(=O)COC(=O)CCS(=O)(=O)c2ccc(C)cc2)cc1	i	i	nt	nt	nt
Cc1ccc(S(=O)(=O)NCCS(=O)(=O)N2CCN(c3ccccc3)CC2)cc1	i	i	i	i	i
CC1=C(C(=O)Nc2cc(C(=O)N3CCN(c4cccc(C)c4)C(C)C3)ccc2C)SCCO1 (configuration not stated)	i	?	i	i	i
Cn1c(N)c(C(=O)COC(=O)Cc2ccsc2)c(=O)n(C)c1=O	10µM	i	i	i	i
COc1cccc(/C=C2\CCC(C3CCCC3)C2=O)c1 (configuration not stated)	i	i	51	84	i
Cc1ccc(S(=O)(=O)CC(c2ccccc2)N2CCOCC2)cc1 (configuration not stated)	9.3µM	i	i	i	i
CCOCc1nnc(NC(=O)CSc2ccccc2)s1	i	?	i	i	i
CCCCc1nc2cc(C(=O)N3CCNC(=O)C3CC(=O)OC)ccc2o1 (configuration not stated)	?	i	15	i	i
CCCn1c(=N)n(CCOc2ccc(OC)cc2)c2ccccc21	nt	14.7µM	i	i	i
SMILES	Pf growth 96h	Pf growth 48h	Cycloheximide cs	Shiga toxin inh	NS1 function inh
O=C(N/N=C/c1ccco1)c1ccc(NC(=O)c2ccc(Cl)cc2)cc1	i	i	i	i	i
Cn1c(=O)c2c(ncn2CCN(CCO)Cc2ccccc2)n(C)c1=O	7.4µM	i	i	i	i
CC(C(=O)Nc1ccc(S(=O)(=O)N2CCOCC2)cc1)N(c1ccccc1)S(C)(=O)=O (configuration not stated)	nt	i	i	i	i
O=C(Nc1cccc(-c2nc3ccccc3s2)c1)c1ccc2c(c1)OCO2	i	i	i	i	i
Cc1nc(NC(=O)c2cnccn2)ccc1Br	i	i	43	107	i
CC(=O)c1ccc(NC(=O)CCCC(=O)c2ccccc2)cc1	i	i	i	i	i
C[C@H](NC(N)=O)C(=O)Nc1ccc(N2CCOCC2)c(S(=O)(=O)Nc2ccc(Cl)cc2)c1	?	i	nt	nt	nt
O=C(CCOc1ccccc1)Nc1ccc(S(=O)(=O)Nc2ncccn2)cc1	i	i	nt	nt	nt
CCc1ccc(N2Cc3ccccc3C2)cc1	?	i	58	99	i
Cc1ccc(-n2ncc3c(=O)n(CC(=O)OCc4ccccc4)cnc32)cc1	nt	nt	31	i	i
CN(Cc1ccco1)C(=O)Cn1nc(-c2ccc(Cl)cc2)ccc1=O	i	i	i	i	nt
O=C(CCc1ccccc1)N1CCCN(C(=O)CCc2ccccc2)CC1	i	i	i	i	i
Cc1ccc(CNC(=O)C(=O)NCC2OCCN2S(=O)(=O)c2ccc3c(c2)OCCO3)cc1 (configuration not stated)	?	i	i	i	?
COC(=O)CCC[N+](C)(C)C	11µM	?	nt	nt	nt
CC(C)(C)c1ccc(C(=O)NC(=S)Nc2sc3c(c2C#N)CCC3)cc1	i	i	12	18	i
CCCc1cc(C(=O)Nc2cccnc2)no1	?	nt	72	89	i
